About 83,000 compounds went through this panel and 20% of them were active in at least one assay; those are over-represented in the sample as a whole.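 Compound tested at a single concentration for 48 hours in 96-well plates; a percent growth value below 10 was scored as active.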 Calls of active or inactive are those of the source.
Key:
Experiment in all cases: NCI-60 one-dose screen, 48 h (100 = growth as untreated, 0 = no growth, -100 = all killed)
Details in all cases: 10 µM unless noted
HCT-15 colon = system: HCT-15 colon
HT29 colon = system: HT29 colon
SNB-75 CNS = system: SNB-75 CNS
SNB-19 CNS = system: SNB-19 CNS
U251 CNS = system: U251 CNS
PC-3 prostate = system: PC-3 prostate
SK-MEL-5 melanoma = system: SK-MEL-5 melanoma
UACC-62 melanoma = system: UACC-62 melanoma
LOX IMVI melanoma = system: LOX IMVI melanoma
SK-MEL-28 melanoma = system: SK-MEL-28 melanoma
SK-MEL-2 melanoma = system: SK-MEL-2 melanoma
SN12C renal = system: SN12C renal
UO-31 renal = system: UO-31 renal
TK-10 renal = system: TK-10 renal
ACHN renal = system: ACHN renal
CAKI-1 renal = system: CAKI-1 renal
A498 renal = system: A498 renal
CCRF-CEM leukemia = system: CCRF-CEM leukemia
MOLT-4 leukemia = system: MOLT-4 leukemia

Measured: growth

Cc1nn(-c2ccc(Cl)cc2)c(=O)n1CCOc1ccccc1Cl
inactive: HCT-15 colon 110% | HT29 colon 95.9% | SNB-75 CNS 70.6% | SNB-19 CNS 115% | U251 CNS 101% | PC-3 prostate 88.5% | SK-MEL-5 melanoma 105% | UACC-62 melanoma 101% | LOX IMVI melanoma 90.1% | SK-MEL-28 melanoma 96.6% | SK-MEL-2 melanoma 126% | SN12C renal 93.6% | UO-31 renal 94.9% | TK-10 renal 108% | ACHN renal 78.9% | CAKI-1 renal 85.7% | A498 renal 103% | CCRF-CEM leukemia 86.4% | MOLT-4 leukemia 97.2%

COc1cc(/C=C2\CCCC3=C2NC(C)=NC3c2cc(OC)c(OC)c(OC)c2)cc(OC)c1OC (centres undefined)
active: HCT-15 colon 4.23% | HT29 colon 7.9% | U251 CNS 9.77% | UACC-62 melanoma 9.03% | LOX IMVI melanoma -41.2% | CCRF-CEM leukemia -19.1% | MOLT-4 leukemia -22.9%
inactive: SNB-75 CNS 21.9% | SNB-19 CNS 61.2% | PC-3 prostate 42.7% | SK-MEL-5 melanoma 19.1% | SK-MEL-28 melanoma 31.9% | SK-MEL-2 melanoma 26.6% | SN12C renal 10.8% | UO-31 renal 51.1% | TK-10 renal 44.5% | ACHN renal 12.5% | CAKI-1 renal 11.4% | A498 renal 16.3%

CCCCCCCCCCCCOB(OCCCCCCCCCCCC)OCCCCCCCCCCCC
inactive: HCT-15 colon 105% | HT29 colon 105% | SNB-75 CNS 118% | SNB-19 CNS 106% | U251 CNS 94.4% | PC-3 prostate 98.5% | SK-MEL-5 melanoma 102% | UACC-62 melanoma 104% | LOX IMVI melanoma 89.7% | SK-MEL-28 melanoma 108% | SK-MEL-2 melanoma 108% | SN12C renal 95.8% | UO-31 renal 91.8% | TK-10 renal 101% | ACHN renal 109% | CAKI-1 renal 104% | A498 renal 112% | CCRF-CEM leukemia 95.3% | MOLT-4 leukemia 95.2%

COc1ccc(/C=C/c2nc(N3CCOCC3)c3nc(Cl)c(Cl)cc3n2)cc1OC
inactive: HCT-15 colon 97.5% | HT29 colon 97.4% | SNB-75 CNS 88.3% | SNB-19 CNS 102% | U251 CNS 103% | PC-3 prostate 102% | SK-MEL-5 melanoma 103% | UACC-62 melanoma 101% | LOX IMVI melanoma 97.2% | SK-MEL-28 melanoma 109% | SK-MEL-2 melanoma 99.1% | SN12C renal 98.3% | UO-31 renal 108% | TK-10 renal 104% | ACHN renal 100% | CAKI-1 renal 93.7% | A498 renal 93.7% | CCRF-CEM leukemia 99.3% | MOLT-4 leukemia 87.6%

Clc1ccc(/C=C/c2nc(N3CCOCC3)c3nc(Cl)c(Cl)cc3n2)cc1
inactive: HCT-15 colon 94.3% | HT29 colon 105% | SNB-75 CNS 94.3% | SNB-19 CNS 101% | U251 CNS 103% | PC-3 prostate 102% | SK-MEL-5 melanoma 90.2% | UACC-62 melanoma 106% | LOX IMVI melanoma 99.8% | SK-MEL-28 melanoma 111% | SK-MEL-2 melanoma 110% | SN12C renal 94.1% | UO-31 renal 76.7% | TK-10 renal 107% | ACHN renal 51.5% | CAKI-1 renal 109% | A498 renal 106% | CCRF-CEM leukemia 106% | MOLT-4 leukemia 88%

COc1ccc(C2=CC(c3ccc(Oc4ccnc5cc(Cl)ccc45)c(OC)c3)c3c(nc(OC)[nH]c3=O)N2)cc1 (centres undefined)
active: MOLT-4 leukemia 7.77%
inactive: HCT-15 colon 44.5% | HT29 colon 50.5% | SNB-75 CNS 73.1% | SNB-19 CNS 75.1% | U251 CNS 67.7% | PC-3 prostate 54.9% | SK-MEL-5 melanoma 74.6% | UACC-62 melanoma 51.9% | LOX IMVI melanoma 52.7% | SK-MEL-28 melanoma 91.1% | SK-MEL-2 melanoma 91.9% | SN12C renal 63.7% | UO-31 renal 56.5% | TK-10 renal 98.5% | ACHN renal 57.3% | CAKI-1 renal 82.9% | A498 renal 69.6% | CCRF-CEM leukemia 26.8%

FC(F)(F)c1cccc(-n2nnc3cnc(Nc4ccc(N5CCCCC5)cc4)nc32)c1
inactive: HCT-15 colon 66.1% | HT29 colon 74.3% | SNB-75 CNS 65.7% | SNB-19 CNS 94.3% | U251 CNS 62.9% | PC-3 prostate 50.2% | SK-MEL-5 melanoma 86.7% | UACC-62 melanoma 48.2% | LOX IMVI melanoma 90% | SK-MEL-2 melanoma 96.8% | SN12C renal 91% | UO-31 renal 100% | TK-10 renal 97.2% | ACHN renal 56% | CAKI-1 renal 72.9% | A498 renal 89.4% | CCRF-CEM leukemia 34.1% | MOLT-4 leukemia 63%
active: SK-MEL-28 melanoma -0.691%

Nc1c(C(=O)Nc2cccc(C(F)(F)F)c2)sc2nc3c(cc12)CCCCC3
inactive: HCT-15 colon 50.5% | HT29 colon 20.6% | SNB-19 CNS 44.8% | PC-3 prostate 53% | UACC-62 melanoma 12.8% | SK-MEL-28 melanoma 20.8% | SK-MEL-2 melanoma 39.4% | CAKI-1 renal 16.2% | CCRF-CEM leukemia 61.9% | MOLT-4 leukemia 83%
active: SNB-75 CNS -38.2% | U251 CNS -57% | SK-MEL-5 melanoma 0.77% | LOX IMVI melanoma 8.87% | SN12C renal 2.78% | UO-31 renal -39.8% | TK-10 renal -16.2% | ACHN renal -67.4% | A498 renal -21.8%

Oc1ccc(Cl)cc1-c1cc(-c2ccc(Cl)cc2)n[nH]1
inactive: HCT-15 colon 25% | HT29 colon 103% | SNB-75 CNS 59.1% | SNB-19 CNS 81.2% | U251 CNS 59.3% | PC-3 prostate 45.6% | SK-MEL-5 melanoma 70.9% | UACC-62 melanoma 64% | LOX IMVI melanoma 58.2% | SK-MEL-28 melanoma 87.6% | SK-MEL-2 melanoma 90.7% | SN12C renal 61.5% | UO-31 renal 29% | TK-10 renal 102% | ACHN renal 52.8% | CAKI-1 renal 47.7% | A498 renal 84.3% | CCRF-CEM leukemia 36.7% | MOLT-4 leukemia 39.5%

Clc1nc(-c2cccnc2)nc2sc3c(c12)CCCCCC3
inactive: HCT-15 colon 98.9% | HT29 colon 100% | SNB-75 CNS 91.3% | SNB-19 CNS 96.2% | U251 CNS 91.3% | PC-3 prostate 94.7% | SK-MEL-5 melanoma 96.8% | UACC-62 melanoma 91.3% | LOX IMVI melanoma 100% | SK-MEL-28 melanoma 104% | SK-MEL-2 melanoma 105% | SN12C renal 99.6% | UO-31 renal 101% | TK-10 renal 103% | ACHN renal 105% | CAKI-1 renal 93.8% | A498 renal 94.1% | CCRF-CEM leukemia 83.4% | MOLT-4 leukemia 90%

COc1ccc([N+](=O)[O-])c(/C=C/C(=O)c2ccccn2)c1
inactive: HCT-15 colon 57.5% | HT29 colon 58.8% | SNB-75 CNS 67.2% | SNB-19 CNS 97.6% | U251 CNS 42.2% | PC-3 prostate 82.1% | SK-MEL-5 melanoma 90% | UACC-62 melanoma 94.7% | LOX IMVI melanoma 41% | SK-MEL-28 melanoma 100% | SK-MEL-2 melanoma 114% | SN12C renal 81.2% | UO-31 renal 73.3% | TK-10 renal 126% | ACHN renal 68.9% | CAKI-1 renal 71.7% | A498 renal 83.3% | CCRF-CEM leukemia 49.6% | MOLT-4 leukemia 13.3%

O=c1[nH]c(-c2cn(-c3ccc(Cl)cc3)nn2)nc2ccccc12
inactive: HCT-15 colon 101% | HT29 colon 72.3% | SNB-19 CNS 72.8% | U251 CNS 74.5% | PC-3 prostate 74.8% | SK-MEL-5 melanoma 79% | UACC-62 melanoma 60.9% | LOX IMVI melanoma 90.8% | SK-MEL-28 melanoma 58.1% | SK-MEL-2 melanoma 77.2% | SN12C renal 71.9% | UO-31 renal 46.1% | TK-10 renal 80.6% | ACHN renal 42.5% | CAKI-1 renal 84.2% | A498 renal 24.7% | CCRF-CEM leukemia 98.6% | MOLT-4 leukemia 93.7%
active: SNB-75 CNS -9.19%

COC12CC(=O)C(C(C)=O)=C(O)C1(C)c1c(O)c(C)c(O)c(C(C)=O)c1O2 (centres undefined)
inactive: HCT-15 colon 66.6% | HT29 colon 86.5% | SNB-75 CNS 83.5% | SNB-19 CNS 52.8% | U251 CNS 57.2% | PC-3 prostate 73% | SK-MEL-5 melanoma 46.1% | UACC-62 melanoma 40.6% | LOX IMVI melanoma 57.5% | SK-MEL-28 melanoma 86.4% | SK-MEL-2 melanoma 41.9% | SN12C renal 49.1% | UO-31 renal 48.9% | TK-10 renal 78.4% | ACHN renal 77.9% | CAKI-1 renal 71.5% | A498 renal 61.1% | CCRF-CEM leukemia 47.2% | MOLT-4 leukemia 75.3%

Nc1c(C(=O)Nc2cccc([N+](=O)[O-])c2)sc2nc3c(cc12)C(O)CCC3 (centres undefined)
inactive: HCT-15 colon 39.9% | HT29 colon 17.4% | SNB-75 CNS 16.9% | SNB-19 CNS 79.9% | U251 CNS 51.4% | PC-3 prostate 57.2% | SK-MEL-5 melanoma 35.1% | UACC-62 melanoma 47.3% | LOX IMVI melanoma 62.8% | SK-MEL-28 melanoma 54.9% | SK-MEL-2 melanoma 26.2% | SN12C renal 65.8% | UO-31 renal 69% | TK-10 renal 76.6% | ACHN renal 92.1% | CAKI-1 renal 66.7% | A498 renal 27.6% | CCRF-CEM leukemia 37.2% | MOLT-4 leukemia 42.2%

COC(=O)[C@H]1[C@H](OC)[C@@H](OC(=O)/C=C/c2ccncc2)CC2CN3CCc4c([nH]c5cc(OC)ccc45)[C@@H]3C[C@@H]21 (some centres undefined)
inactive: HCT-15 colon 75.5% | HT29 colon 68.9% | SNB-75 CNS 48.6% | SNB-19 CNS 84.1% | U251 CNS 67.1% | PC-3 prostate 56% | SK-MEL-5 melanoma 89.6% | UACC-62 melanoma 43.8% | LOX IMVI melanoma 50.4% | SK-MEL-28 melanoma 94.5% | SK-MEL-2 melanoma 103% | SN12C renal 70.2% | UO-31 renal 56.9% | TK-10 renal 91.6% | ACHN renal 63% | CAKI-1 renal 53.3% | A498 renal 31.5% | CCRF-CEM leukemia 57.5% | MOLT-4 leukemia 78.2%

Cc1ccc(Cn2c(-c3cccs3)nc3ccccc32)cc1
inactive: HCT-15 colon 81.7% | HT29 colon 92.7% | SNB-75 CNS 62.2% | SNB-19 CNS 95.1% | U251 CNS 85.5% | PC-3 prostate 72.2% | SK-MEL-5 melanoma 82.4% | UACC-62 melanoma 85.4% | LOX IMVI melanoma 82.5% | SK-MEL-28 melanoma 111% | SK-MEL-2 melanoma 101% | SN12C renal 98.6% | UO-31 renal 59.5% | TK-10 renal 89.8% | ACHN renal 86.4% | CAKI-1 renal 86.3% | A498 renal 80.2% | CCRF-CEM leukemia 90.3% | MOLT-4 leukemia 93.2%

— PubChem BioAssay (NCI)
